# Bioassay records (PubChem BioAssay)
# LYPLA1 inh = counter-screen for PME1 inhibitors: inhibitors of human LYPLA1; inhibition, % at 5.9 µM; AID 2174; hit rate 0.16% among 320,000; recombinant LYPLA1, FP-Rh probe fluorescence polarization; O75608;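 active = inhibition above the mean of all tested compounds plus 3 SD, set per campaign, cut at about 14% in these data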;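 note: inhibitors block serine hydrolase probe labeling of LYPLA1 so polarization falls; 0% = enzyme with DMSO and 100% = wells lacking LYPLA1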
# Target sequence (O75608 whole entry, looked up): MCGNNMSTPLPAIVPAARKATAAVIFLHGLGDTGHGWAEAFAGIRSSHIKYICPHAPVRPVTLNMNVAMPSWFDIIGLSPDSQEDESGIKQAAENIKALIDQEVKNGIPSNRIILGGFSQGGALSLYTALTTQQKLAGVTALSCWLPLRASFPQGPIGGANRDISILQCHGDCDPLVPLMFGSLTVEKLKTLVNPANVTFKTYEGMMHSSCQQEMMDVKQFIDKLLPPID
# PAD4 inh = PAD4 (human) enzyme inhibition; inhibition, % at 6.36 µM; Q9UM07; hit rate 0.41% among 330,000; recombinant PAD4, RCA probe fluorescence polarization;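 active = percent inhibition above a cutoff equal to the mean of all tested compounds plus 3 SD, cut at about 15% in these data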;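 note: 0% = PAD4 with RCA probe and DMSO and 100% = probe without PAD4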
# LYPLA2 counter = counter-screen for PME1 inhibitors: inhibitors of human LYPLA2 | inhibition, % at 5.9 µM | recombinant LYPLA2, FP-Rh probe fluorescence polarization | AID 2177 | hit rate 0.38% among 320,000;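 active = inhibition above the screen-wide mean plus 3 SD, limit set per campaign, cut at about 26% in these data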;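 note: 0% = LYPLA2 with DMSO and 100% = wells lacking LYPLA2 enzyme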
# Target sequence (O95372 whole entry, looked up): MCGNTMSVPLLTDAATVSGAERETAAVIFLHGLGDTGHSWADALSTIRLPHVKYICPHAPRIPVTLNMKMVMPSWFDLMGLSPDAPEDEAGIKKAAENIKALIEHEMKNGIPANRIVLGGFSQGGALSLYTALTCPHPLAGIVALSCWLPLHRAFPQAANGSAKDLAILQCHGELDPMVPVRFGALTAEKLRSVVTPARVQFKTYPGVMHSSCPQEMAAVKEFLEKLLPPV
# PME-1 inh = PME-1 (human) inhibition; recombinant PME-1, FP-Rh probe fluorescence polarization; hit rate 0.53% among 320,000; inhibition, % at 5.9 µM; Q9Y570;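 active = inhibition above the campaign mean of all compounds plus 3 SD, cut at about 26% in these data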;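 note: competitive labeling of PME-1 active site by serine hydrolase directed probe; 0% = PME-1 with DMSO and 100% = wells lacking PME-1 enzyme; inhibitors block probe labeling so polarization falls and inhibition rises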
# Fam108B inh = Fam108B inhibition, counter-screen for RBBP9 inhibitors; recombinant Fam108B, FP-Rh probe fluorescence polarization; inhibition, % at 9.51 µM; hit rate 0.33% among 300,000;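 active = inhibition above the screen mean inhibition plus 3 SD, computed separately per campaign, cut at about 18% in these data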;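 note: inhibitors lower polarization as less probe binds the enzyme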
# GSTO1 counter = GSTO1 inhibition, counter-screen for RBBP9 inhibitors | AID 1974 | recombinant GSTO1, activity-based probe fluorescence polarization | hit rate 1.1% among 300,000 | inhibition, % at 5.96 µM | P78417;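 active = inhibition above the campaign mean inhibition plus 3 SD, cut at about 35% in these data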;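 note: 0% = GSTO1-1 with DMSO and 100% = wells lacking GSTO1-1 enzyme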
# * marks the source's active call; other numbers are inactive results; · = not tested or not shown. An excerpt weighted towards active compounds, which were near 1.8% of everything screened.
SMILES,LYPLA1 inh,PAD4 inh,LYPLA2 counter,PME-1 inh,Fam108B inh,GSTO1 counter
COc1ccc(OC)c(NC(=O)c2cc(S(=O)(=O)N3CCCC3)cn2C)c1,0.8,-5.3,4.7,6.0,3.8,2.9
CC(C)(C)n1nnnc1C(c1cccs1)N(Cc1cccnc1)Cc1ccco1 (stereo not drawn),-3.2,9.0,0.7,30.4*,-1.2,2.5
COc1ccc(CCn2c(C)cc(C(=O)CSc3nnc(N)s3)c2C)cc1,-1.3,-3.8,-5.0,-7.2,1.1,-2.7
COc1cccc2[nH]c(C(=O)NN)c(N)c12,0.4,-11.8,3.8,20.1,3.3,16.3
CCn1c(=S)sc2c(=O)n(CC(=O)NC(C)CCc3ccccc3)c(C)nc21 (stereo not drawn),-2.8,0.1,-3.4,-1.7,-3.6,34.8*
CC(C)=NNc1nc2sc3c(c2c(=O)[nH]1)CC(C)(C)OC3,-0.2,-4.0,6.0,36.3*,-3.8,1.6
CC(=O)c1cccc(N2Cc3ccccc3C2=NC(=O)CCl)c1,-1.5,-4.0,2.6,-1.1,-1.0,78.1*
Cc1cc2ccccn2c1C(=O)c1ccc([N+](=O)[O-])o1,2.6,-0.7,8.8,17.2,4.1,86.4*
C=CCN(CC=C)C(=S)Nc1ccc2nsnc2c1,2.1,-12.5,0.6,1.6,3.9,42.0*
Cn1c(=O)c(=O)n(C)c2cc(N3CCOCC3)c(NS(=O)(=O)c3ccc(Br)cc3)cc21,3.1,-5.0,12.7,15.1,1.5,-0.1
COC(=O)CN1C(=S)N(c2ccc(F)cc2)C(=O)C1CC(=O)Nc1ccc(OC)cc1 (stereo not drawn),-0.3,-0.8,3.5,-9.3,1.2,4.7
O=C(Oc1ccccc1O)c1cccc2ccccc12,-2.1,-0.1,2.1,-1.3,1.7,58.9*
Cc1ccc(NC2Sc3ccccc3NC2=O)cc1 (stereo not drawn),-3.5,4.2,-2.1,-5.9,3.6,-1.4
COCCCN(C(=O)CCSc1ccc(F)cc1)c1c(N)n(Cc2ccccc2)c(=O)[nH]c1=O,1.7,-3.5,3.6,-3.1,1.0,6.9
O=C(NN=Cc1cc(Br)c(O)c(Br)c1)c1ccccc1NS(=O)(=O)c1cccs1,·,-6.0,·,·,·,·
Cc1nc2ccccc2c(=O)n1/N=C/c1ccc2ccccc2c1O,-1.5,-6.7,5.1,-2.1,3.1,66.8*
Oc1ccc(O)cc1,0.5,-2.5,2.1,-2.2,-3.6,55.9*
CC(=O)N/C(=N\c1nc(C)cc(C)n1)Nc1ccc(Cl)cc1Cl,5.3,7.0,5.3,-2.0,-2.2,0.9
COc1cccc(C(=O)NCCCn2ccnc2)c1,-1.8,1.5,6.0,-4.1,7.1,11.4
COc1ccc(N2Cc3ccc(C(=O)N/N=C\c4ccc(O)cc4O)cc3C2)cc1,-8.5,-7.8,30.5*,48.3*,49.8*,-19.6
CCN(c1ccccc1)S(=O)(=O)c1ccc(OC)c(NC(=O)CNC)c1,0.4,-12.9,-3.8,-3.7,-4.7,-12.7
CCOc1ccc(C2NCCc3cc(OC)c(OC)cc32)cc1OC (stereo not drawn),5.5,0.4,8.0,3.1,2.9,5.0
Oc1ccc(Br)cc1-c1nc2cnccn2c1NC1CCCC1,-0.3,-2.9,-3.0,26.2*,9.6,3.2
COc1cccc(CN(C)C(=O)Nc2cccc(C(F)(F)F)c2)c1OC,-0.6,2.8,3.3,-3.3,-1.9,4.5
Cc1ccc([N+](=O)[O-])c(OCCN2CCC(Cc3ccccc3)CC2)c1,-1.9,-1.5,8.1,0.0,-3.1,4.9
SMILES,LYPLA1 inh,PAD4 inh,LYPLA2 counter,PME-1 inh,Fam108B inh,GSTO1 counter
CCN(CC)c1nc(N)c2c(N)nc3c(c2c1C#N)CC(c1ccccc1)O3 (stereo not drawn),1.6,-0.7,8.1,-1.2,11.8,4.1
C[C@H](NC(=O)c1nc[nH]c1C(=O)NC1CCNCC1)C(=O)OCc1ccccc1,·,2.1,·,·,·,·
O=c1nc(/C=C/c2ccc(-c3ccc(F)cc3)o2)cc(C(F)(F)F)[nH]1,-1.7,-9.0,-11.6,7.9,-11.1,-13.0
CSc1ccc(C2NC(=O)c3ccccc3N2)cc1 (stereo not drawn),0.4,-2.4,6.0,5.7,-0.9,-2.5
CC(=O)Nc1ccc(-c2nc3cc(Cl)ccc3o2)cc1,-6.3,5.9,-3.0,-13.7,-5.2,-14.0
CCCCN(CCCC)CCNC(=O)c1cn(CC)c2ccc(S(=O)(=O)N(C)C3CCCCC3)cc2c1=O,-0.6,0.6,4.8,82.5*,1.0,1.8
Cc1cccc(NC(=O)C2CCCN(c3ncnc4c3nc3n4CCCCC3)C2)n1 (stereo not drawn),-1.5,-0.1,1.1,-0.8,3.1,4.6
COc1ccc(NC(=O)CN(C)C(=O)Cc2c(C)nc3ccccc3c2C)cc1,-1.3,-4.0,-0.8,2.2,-0.6,-8.3
N#Cc1cccc(N=Cc2c(O)ccc3ccccc23)c1,0.9,-5.9,3.9,-3.3,3.2,37.9*
CCNc1ccc(Br)cc(C(=O)/C=C/c2ccc3c(c2)OCO3)c1=O,1.7,6.5,22.9,6.8,9.3,53.2*
CCCCCCC(=O)Nc1nc(C)c(-c2csc(Nc3cc(OC)ccc3OC)n2)s1,-13.3,-3.0,-2.3,35.4*,10.7,6.2
COC(=O)c1cccn(CC(=O)c2ccc(Cl)cc2Cl)c1=O,0.9,-0.6,2.0,-1.7,3.2,1.1
Cc1c(C(=O)N2CCOCC2)c(S(=O)(=O)Nc2ccc(C(C)C)cc2)c(C)n1C,-1.6,-1.1,-1.4,-5.4,-1.0,0.6
Oc1ccc(C2C[C@H]3CC[C@@H]2C3)cc1O (stereo partly drawn),-1.9,-6.1,-2.5,9.6,4.6,42.4*
CCOC(=O)c1c(C)[nH]c(C)c1S(=O)(=O)N(C)CC(=O)Nc1cc(C)ccc1OC,-2.6,0.0,2.1,26.4*,4.1,-1.1
COCCn1c(C)cc(C(=O)COC(=O)c2ccc(Cl)c(S(N)(=O)=O)c2)c1C,3.0,1.3,1.5,-3.7,25.1*,-7.1
CCOc1ccc(S(=O)(=O)N(C(=O)c2ccco2)c2cc3sc(=O)oc3c3ccccc23)cc1,-0.8,11.7,1.4,7.6,8.8,37.2*
CC(C)c1ccc2[nH]c(O)c(N=NC(=O)c3cccc(S(=O)(=O)N4CCCCC4)c3)c2c1,-2.3,-7.8,1.0,53.1*,7.6,0.6
Cc1cc(N/N=C/c2ccccc2O)nc(-c2ccccc2O)n1,-19.2,-7.6,-11.2,18.6,19.2*,-15.1
Cc1[nH]c2c(C)cccc2c1CC(=O)O,-1.4,-3.9,-7.8,0.6,2.0,-2.0
CN(CC(=O)Nc1ccccc1Cl)C(=O)c1ccc(COc2ccccc2)cc1,-0.8,3.7,1.4,5.8,-8.0,14.8
O=[N+]([O-])c1ccc(C2CCCC/C2=N/OCc2ccc(F)cc2)c([N+](=O)[O-])c1 (stereo not drawn),-1.3,-5.8,-1.3,1.1,1.5,-4.9
CC(C)NC(=O)CN1C(=O)c2cccc3cccc1c23,-2.8,0.1,1.4,6.0,1.6,-2.2
